In PubChem BioAssay AID1159580 (chemical genetic matrix, 2015):
In all, about 5,500 compounds went through this assay and about 2,000 (36%) were called active. About 18% were inconclusive and are not listed. Cut-off read from the data, not from the text of the source: active = normalized growth mostly below about 0.91 (no sharp cut-off); inconclusive = no clear call, values can overlap the other calls; inactive = mostly above about 0.92. This is one part of the list.

Assay: chemical genetic growth profiling, strain panel (AID 1159580);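 note: tested at 20 µM; growth read once vehicle control cultures reached saturation at 30 °C; 1 = growth at the plate median or of vehicle wells; lower values mean less growth of the strain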
Conditions: growth OD
[1] = S. cerevisiae deletion strains, locus YJR075W, strain HOC1, stronger effect = lower value
[2] = S. cerevisiae deletion strains, locus YNL322C, strain KRE1, stronger effect = lower value
[3] = S. cerevisiae deletion strains, locus YPL055C, strain LGE1, stronger effect = lower value

Measured: normalized growth

CSc1nc(N)n(-c2ccccc2)n1
inactive: S. cerevisiae deletion strains, locus YAL013W, strain DEP1, stronger effect = lower value 1 | S. cerevisiae deletion strains, locus YBR229C, strain ROT2, stronger effect = lower value 1.02 | S. cerevisiae deletion strains, locus YCL061C, strain MRC1, stronger effect = lower value 1.02 | S. cerevisiae deletion strains, locus YDL101C, strain DUN1, stronger effect = lower value 1 | S. cerevisiae deletion strains, locus YDL134C, strain PPH21, stronger effect = lower value 1.01 | S. cerevisiae deletion strains, locus YDR150W, strain NUM1, stronger effect = lower value 0.916 | S. cerevisiae deletion strains, locus YEL061C, strain CIN8, stronger effect = lower value 1.06 | S. cerevisiae deletion strains, locus YGR078C, strain PAC10, stronger effect = lower value 1 | S. cerevisiae deletion strains, locus YGR229C, strain SMI1, stronger effect = lower value 0.99 | S. cerevisiae deletion strains, locus YHR030C, strain SLT2, stronger effect = lower value 1.05 | S. cerevisiae deletion strains, locus YHR087W, strain rtc3, stronger effect = lower value 1 | S. cerevisiae deletion strains, locus YJR043C, strain POL32, stronger effect = lower value 0.989 | [1] 1 | S. cerevisiae deletion strains, locus YKL190W, strain CNB1, stronger effect = lower value 1.01 | S. cerevisiae deletion strains, locus YLR039C, strain RIC1, stronger effect = lower value 1.03 | S. cerevisiae deletion strains, locus YLR058C, strain SHM2 (second series), stronger effect = lower value 1.02 | S. cerevisiae deletion strains, locus YLR085C, strain ARP6, stronger effect = lower value 0.995 | S. cerevisiae deletion strains, locus YLR262C, strain YPT6, stronger effect = lower value 1.09 | S. cerevisiae deletion strains, locus YML094W, strain GIM5, stronger effect = lower value 0.988 | S. cerevisiae deletion strains, locus YMR219W, strain ESC1, stronger effect = lower value 1 | S. cerevisiae deletion strains, locus YMR263W, strain SAP30, stronger effect = lower value 1 | S. cerevisiae deletion strains, locus YNL153C, strain GIM3, stronger effect = lower value 1 | S. cerevisiae deletion strains, locus YNL298W, strain CLA4 (second series), stronger effect = lower value 1 | [2] 1 | S. cerevisiae deletion strains, locus YNR030W, strain Alg12, stronger effect = lower value 1.02 | [3] 0.994 | S. cerevisiae deletion strains, locus YPL241C, strain CIN2, stronger effect = lower value 1.01 | S. cerevisiae deletion strains, locus YPR135W, strain CTF4, stronger effect = lower value 1.07 | S. cerevisiae strains, strain wild type, stronger effect = lower value 1.01

O=C(O)/C=C/C(=O)O
inactive: S. cerevisiae deletion strains, locus YAL040C, strain CLN3, stronger effect = lower value 1.02 | S. cerevisiae deletion strains, locus YCL061C, strain MRC1 (second series), stronger effect = lower value 1.01 | S. cerevisiae deletion strains, locus YDR363W, strain ESC2, stronger effect = lower value 1.01 | S. cerevisiae deletion strains, locus YER002W, strain NOP16, stronger effect = lower value 1.04 | [1] 1.01 | S. cerevisiae deletion strains, locus YNL128W, strain TEP1, stronger effect = lower value 1.01 | S. cerevisiae deletion strains, locus YNL175C, strain NOP13, stronger effect = lower value 1.01 | S. cerevisiae deletion strains, locus YNL197C, strain WHI3, stronger effect = lower value 1 | S. cerevisiae deletion strains, locus YNL224C, strain SQS1, stronger effect = lower value 1 | [2] 1.02 | S. cerevisiae deletion strains, locus YOR083W, strain WHI5 (second series), stronger effect = lower value 1 | [3] 1.02
